# ChEMBL document CHEMBL3988442, “University of Dundee, Small-Polar-MMV Screening Library” (2021)
# The campaign covered roughly 48,000 compounds. About 13,000 (27%) showed an effect of 50% or more. This is one part of the list.
# Test system: Wolbachia pipientis
# Assay: Anti-Wolbachia Cell-Based Screen
# Format: functional
# Parameters: scale not given: in the data most compounds retested in dose-response had high values
# Details: 5 µM
row,Structure (SMILES),Percent Effect
1,O=C(O)C1(Cc2cccc(-c3ccc(F)c(F)c3)c2)CCOCC1,-9.122%
2,CN(C)CC(=O)N1CCCC1c1cncc(Oc2ccc(F)cc2)n1 (stereo not given),102.5%
3,Cn1cccc1C(=O)N1CCC(O)(CN2CCc3ccccc3C2)C1 (stereo not given),119.3%
4,CCCNC(=O)CN1CCC(C(=O)Nc2cnn(CC)c2)CC1,2.919%
5,Cc1csc(C(=O)NCCn2nc(-n3cncn3)ccc2=O)c1,104.4%
6,CC(C)N1CCC(CC(=O)N2CCCCC2CCn2cccn2)CC1 (stereo not given),17.49%
7,CCOc1nnc(CN2CCC(N(C)Cc3noc(C)n3)C2)s1 (stereo not given),5.667%
8,Cc1ccc2c(c1)SCC(=O)N2CC(=O)N1CCCC1c1cc(C)on1 (stereo not given),-2.59%
9,O=C(CN(Cc1ccccc1)CC1CCOCC1)Nc1nccs1,-5.546%
10,CNC(=O)NC(=O)CN(CC(C)O)c1ccccc1 (stereo not given),1.255%
11,CC(=O)N1CCCN(C(=O)c2ccn(-c3cccc(Cl)c3)n2)CC1,4.023%
12,O=C(O)C(F)(F)F.O=C(O)C(F)(F)F.c1cncc(COCc2nnc3n2CCN(CC2CC2)C3)c1,-1.478%
13,COCC1CN(C(=O)COc2ccccc2)Cc2cn(C)nc21.O=C(O)C(F)(F)F (stereo not given),-8.714%
14,CCN(Cc1ccco1)C(=O)NCC(c1cccs1)N(C)C (stereo not given),-4.593%
15,Cc1c[nH]c(CN2CCN(C)C3(CCC(=O)N(CC4CC4)CC3)C2)n1 (stereo not given),-1.954%
16,CN(C(=O)c1cccnc1)C1CCCN(CCc2ccccc2)C1 (stereo not given),-6.072%
17,Cc1ccc(OC2CCN(CCn3cncn3)CC2)cc1,-5.94%
18,CCCc1nn(C2CCN(C(C)C)C2=O)c(=O)o1 (stereo not given),-9.274%
19,O=C(Nc1cccc2c1CCCC2)c1cccc(CN2CC[C@H](O)C2)c1,-13.79%
20,Oc1ccccc1CN1CCCCCC1c1cccs1 (stereo not given),93%
21,CCC(C)N(Cc1cc(C)n[nH]1)Cc1ccccc1Cl (stereo not given),4.348%
22,CCOc1cc(C(=O)N2CCCC(c3nc(C)c(C)s3)C2)ccn1 (stereo not given),118.9%
23,CCS(=O)(=O)NC(C(=O)NC)c1ccc(F)c(F)c1 (stereo not given),-1.609%
24,CCc1nnc(CNC(=O)CCN2CCN(c3cccc(C)c3)CC2)s1,7.202%
25,O=C(c1ccccc1F)N1CCN(c2ccc(-n3cccn3)nn2)CC1,5.073%

row,Structure (SMILES),Percent Effect
1,CCN(CCO)C(=O)C1CCC(=O)N(CCc2cccc(F)c2)C1 (stereo not given),-9.721%
2,Cl.Cl.O=C(NCc1cncc2c1CCN(Cc1ccc(F)cc1)C2)C1CC1,-3.295%
3,c1nc2c(c(C3CCOC3)n1)CCN(Cc1ccoc1)CC2 (stereo not given),7.2%
4,N#Cc1nccnc1NC1CCN(c2ccccc2OC(F)F)C1 (stereo not given),9.423%
5,Cn1cc(CC(CNC(=O)Nc2cccc(Cl)c2)C(N)=O)cn1 (stereo not given),3.636%
6,COCCN1CCO[C@@H]2CN(C(=O)NCc3cccnc3)CC[C@@H]2C1.O=C(O)C(F)(F)F.O=C(O)C(F)(F)F,-7.719%
7,O=C(Cn1cnc2cc3c(cc21)OCCCO3)NC1CCCCC1,96.56%
8,Cc1nn2cccnc2c1C(=O)NCc1ccnc(OCC2CC2)c1,2.843%
9,OCCOc1ccc(NCc2cccc3cn[nH]c23)cn1,11.64%
10,CCc1ncnc(N2CCOCC2CCO)c1F (stereo not given),97.7%
11,CCC(Nc1ccc(CCN2CCCCC2)cc1)C(N)=O (stereo not given),104.3%
12,CCn1nc(C)cc1C(=O)N1CCCN(CCCc2ccccc2)CC1,0.5946%
13,Cc1cnn(CC2CN(CC(=O)N(C)Cc3ccsc3)CCO2)c1 (stereo not given),117%
14,Cc1cc(C)n(CNc2nonc2C(N)=O)n1,109.2%
15,CO[C@@H]1CCN(S(=O)(=O)c2cn(C)cn2)[C@H]1Cc1cnn(C)c1.O=C(O)C(F)(F)F,2.669%
16,Cc1nc(C(NC(=O)c2cc(C(C)C)[nH]n2)c2ccccc2)n[nH]1 (stereo not given),-6.911%
17,O=C(NCCCn1ccnc1)N1CCCC1c1ccncc1 (stereo not given),0.09304%
18,CCN(CC1CCOC1)C(=O)c1nc(-c2ccco2)sc1C (stereo not given),14.29%
19,CCOC[C@H]1CC[C@H]2[C@H](CCN2C(=O)c2cnccn2)O1,103.2%
20,COCCN1CCOCC12CCN(Cc1ccn(C)n1)CC2.O=C(O)C(F)(F)F.O=C(O)C(F)(F)F,-14.13%
21,c1cnnc(NCC2CN(CCn3cncn3)CCO2)c1 (stereo not given),-18.76%
22,CSCCC(=O)N(C/C=C/c1ccccc1)CCO,-21.61%
23,COc1ncccc1CNCc1c(C)nn(C)c1N1CCOCC1,134%
24,COCCNC(=O)[C@H]1C[C@@H]2CCN(c3ccncn3)C[C@H]2O1.O=C(O)C(F)(F)F,90.71%
25,COc1ccccc1-c1csc(-c2cccc(C(=O)O)c2)n1,1.276%
